# CHX counter: affects cycloheximide protein synthesis inhibition readout, counter-screen; cell reporter, cycloheximide protein synthesis inhibition counterscreen; max response, %; actives 12% (n = 300,000); in the data active = max response mostly above about 13%, no sharp cut-off; inactive = mostly below about 14%; note: read at 38.3 µM for the half of the compounds with a filed dose; 0% is about no effect
# Lassa entry inh: blocks Lassa virus binding to or entry into cells; Lassa virus pseudotype entry inhibition, cell reporter; Potency, µM (titrated, usually from 37.9 µM), for inactives: at the top dose activity change, negative = inhibition, usual class: inhibitors; actives 1.2% (n = 300,000); calls by dose curve; tested in HEK293 cells; note: potency is the fitted concentration of half-maximal effect; % is set by controls: 0 for no effect and ±100 for the full control effect; nearly all actives have a fitted effect of over 50% in size
# HCV inhibitor: blocks hepatitis C virus. Huh7.5.1 HCVcc-Cre infection, luciferase reporter, 44 h. Potency, µM (doses to about 41.8 µM), for inactives: top-dose activity change, negative = inhibition, hits mostly inhibitors. actives 3.4% (n = 340,000); active = well fitted inhibition curve with a large enough effect; inconclusive = small, poorly fitted or top-dose-only effect, or another doubt; inactive = no such curve, though single readings can be large or run the other way; note: potency is the fitted concentration of half-maximal effect; % is set by controls: 0 for no effect and ±100 for the full control effect
#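 A cell-based infection assay in which seeded cells (1,000 per well) receive test compound after 4 h, are inoculated with HCVcc-Cre at approximately 0.5 moi, and are incubated 44 h before luminescence detection.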
# FMDV inh: foot and mouth disease virus antiviral activity. FMDV antiviral cell-based qHTS. Potency, µM (highest dose often 57.9 µM), for inactives: at the top dose activity change, negative = inhibition, hits mostly inhibitors. actives 1.2% (n = 410,000); calls by dose curve; tested in HEK293T cells; note: read-out not given here; potency is the fitted concentration of half-maximal effect; % is set by controls: 0 for no effect and ±100 for the full control effect; nearly all actives have a fitted effect of over 45% in size
# Shiga toxin inh: inhibitors of Shiga toxin in Vero cells; inhibition, % at 38.7 µM; actives 9.2% (n = 290,000); Vero cells, Shiga toxin protein synthesis inhibition reporter; AID 2315; in the data active = inhibition mostly above about 28%, no sharp cut-off; inactive = mostly below about 43%; note: 0% is about no effect
# MARV entry inh: Marburg virus entry inhibition. Marburg virus pseudotyped entry inhibition, cell reporter. Potency, µM (doses to about 37.8 µM), for the others: at the top dose activity change, negative = inhibition, most hits filed as inhibitors. actives 1.8% (n = 300,000). AID 540276; calls by dose curve; tested in HEK293 cells; note: potency is the fitted concentration of half-maximal effect; % is set by controls: 0 for no effect and ±100 for the full control effect
# Numbers without * were called inactive; ? = inconclusive; nt = not tested or not shown; ! = a repeat was not active; [ ] = another dose, or the depositor's remark. Sampled rows, rich in hits. Any-hit rate of the full collection: about 13%.
SMILES,CHX counter,Lassa entry inh,HCV inhibitor,FMDV inh,Shiga toxin inh,MARV entry inh
Cc1ccc(S(=O)(=O)n2nc(-c3ccco3)nc2SCc2ccccc2)cc1,34*,1%,16%,96%,86*,-26%
Cc1csc(NC(=O)C2CCCCN2S(=O)(=O)c2ccccc2)n1 (stereo not given),13*,1%,0%,-13%,26,-16%
Nc1nc2c(F)c(F)c(F)cc2s1,8,nt,12%,18%,-4,nt
Cc1c(Cl)ccc2sc(N3CCN(C(=O)C(C)C)CC3)nc12,nt,0%[46.1 µM],nt,0%,nt,nt
COc1ccccc1/C=N/NC1=NCCCCC1,18,?,-11%,nt,11,18%
CCC(C)c1ccccc1NC(=O)Cc1coc2cc3c(cc12)CCC3 (stereo not given),1,-23%,-14%,-9%,7,?
O=C1[C@@H]2[C@H]3[C@H](O)[C@H](O)C/C(=N/OC[C@@H](O)COCc4ccco4)[C@@H]3CC[C@H]2C(=O)N1c1ccc(F)cc1F,nt,nt,nt,nt,nt,14%[14.2 µM]
N#CC1=C(N)OC2=C(C(=O)CCC2)C1c1cc2c(cc1Cl)OCO2 (stereo not given),-3,6%[46.1 µM],-2%,-16%,-5,2%[46.1 µM]
COc1ccc(-c2cn(-c3ccc(OC)cc3)c3[n+]2-c2ccccc2CC3)cc1,-1,?,-26%,16µM*,-5,?
Clc1ccc(-c2nnc(COc3ncnc4ccccc34)o2)cc1,34*,?,-6%,21%,55*,?
COc1cc(C=C2C(=O)NC(=O)NC2=O)ccc1OCc1ccc([N+](=O)[O-])cc1,59*,3%,-4%,70%,102*,55%[46.1 µM]
COc1ccc(-c2nc(CN3C(=O)CN=C(c4ccccc4)c4cc(Cl)ccc43)c(C)o2)cc1,nt,9%[46.1 µM],nt,-22%,nt,?
CCC1=C(c2ccc(C)cc2)S(=O)(=O)N=C1N1CCC(C(=O)NCCc2ccc(Cl)cc2)CC1,nt,nt,nt,-17%,nt,?
COc1cc(CNc2ccc3[nH]c(=O)[nH]c3c2)ccc1OCc1ccccc1F,19*,-10%[46.1 µM],?,-15%,37*,?
Cc1cccc(Oc2nc(-c3ccncc3)nc3ccccc23)c1,1,1%,7.1µM*,-14%,-13,?
c1ccc(C2NCCc3ccccc32)cc1 (stereo not given),-2,nt,2%,-24%,-14,?
O=C(O)C(C(=O)/C=C/c1ccco1)=C1SCCS1,27*,3%,20%,10%,74*,3%
c1ccc2nc(C3=NCCN3)ccc2c1,nt,?,nt,13%,nt,9%
Cc1nc(N2CCCCC2C)c2c(C)c(C(=O)Nc3cccc(C(F)(F)F)c3)sc2n1 (stereo not given),1,-2%,?,?,-4,?
CC(=O)c1cccc(NC(=O)C(Sc2ncnc3ccccc23)c2ccccc2)c1 (stereo not given),8.0*,1%,?,-1%,9,-21%
CCCc1oc2ccc(NS(=O)(=O)c3ccc(OCC)cc3)cc2c1C(=O)OCC,nt,?,nt,33%,nt,-23%[46.1 µM]
O=C(NNC(=O)c1ccc([N+](=O)[O-])o1)c1ccccc1,25*,-30%,?,-14%,52,?
COc1ccc(C)cc1N(C(=O)COc1ccccc1)c1nc2ccccc2s1,2,-17%,-1%,-12%,15,?
COc1ccc(C(=O)OCC(=O)NCC2CCCCC2)cc1F,nt,0%[46.1 µM],12%,45%,nt,?
O=C(Nc1cc(Sc2nc3ccccc3s2)cc([N+](=O)[O-])c1)c1ccccc1,7,-17%,?,?,-2,?
SMILES,CHX counter,Lassa entry inh,HCV inhibitor,FMDV inh,Shiga toxin inh,MARV entry inh
O=C(Nc1ccc2c(c1)OCCO2)C1c2ccccc2OCC(=O)N1C1CC1 (stereo not given),nt,nt,nt,-14%,nt,nt
Cc1cccc(OCc2ccc(-c3nc(C#N)c(N4CCN(c5ccccc5)CC4)o3)o2)c1,nt,20%[46.1 µM],nt,0%,nt,32%[46.1 µM]
O=C(NCCN1CCCCC1)Nc1ccc(F)c(Cl)c1,13,44%[14.3 µM],?,13%,-8,-10%
O=C(Nc1ccc(S(=O)(=O)N2CCOCC2)cc1)c1cc(-c2cc(Cl)ccc2O)n[nH]1,-2,nt,10µM*,?,-7,nt
Clc1ccccc1CN(Cc1ccco1)Cc1nnnn1C1CCCC1,-2,-8%,10µM*,-27%,12,-11%
O=C(COC(=O)c1cc(Cl)cc(Cl)c1)NCCN1C(=O)CSC1=O,-1,11%,2%,-8%,-8,15%
O=C(CSc1nnc(CN2CCOCC2)n1-c1ccc(Cl)cc1)N1CCc2ccccc21,nt,-5%,2%,-29%,nt,16%
Cc1cccc(NCc2ccc(O)c3ncccc23)c1,6,?,7.1µM*,-21%,-7,?
C=CCOc1ccc(C(=O)NC2CCCCC2)cc1,21*,3%,-22%,51%,111*,?
CCCc1ccc2oc(C(=O)NCCCN3CCOCC3)c(C)c2c1,50*,28%[46.1 µM],-9%,17%,67*,?
Cc1ccc(-n2c(CCC(=O)O)ccc2-c2cccs2)cc1,25*,9%[14.3 µM],3%,57%,97*,?
Cc1ccccc1NC(=S)N1CCCCCC1,5,29%[46.1 µM],3%,1%,-10,?
O=C(O)c1cccc(N2C(=O)C3CC=CCC3C2=O)c1 (stereo not given),0,13%,9%,nt,3,7%
Cc1cccc(N(C)S(=O)(=O)c2nnc(NC(=O)C3CCCCC3)s2)c1,nt,?,nt,4%,nt,nt
Cc1ccc(-c2nnc(SCCC(=O)N3CCOCC3)o2)cc1,32*,?,15%,1%,52,-11%[46.1 µM]
Cc1cc(C2=NNC(=NC3CC3)SC2)c(C)n1-c1ccccc1,-1,nt,?,0.1µM*,-6,nt
C=COC(=O)CSc1nc(-c2cccs2)ccc1C#N,31*,3%,3%,10%,38,?
CC(Cc1cccs1)NC(=S)Nc1ccc(F)cc1 (stereo not given),10*,?,-4%,26%,51*,?
COc1ccc(OCCCn2c(=O)oc3ccccc32)cc1,19*,22%,-30%,16%,-6,8%
CCCc1cc(=O)[nH]c(SCC(=O)N2CCN(c3ccc(F)cc3)CC2)n1,-1,0%,?,-5%,-8,-10%
CCc1nnc(NC(=O)Cc2ccc(OC)cc2)s1,7,-2%,2%,-2%,9,2%
COc1ccc(C2CC(c3ccc4ccccc4c3OC(C)=O)=NN2C(C)=O)cc1 (stereo not given),25*,?,?,20%,60*,?
CC(=O)Oc1ccc2c(c1)O/C(=C\c1ccncc1)C2=O,2,nt,7%,30%,7,nt
COc1ccc(-n2ncc3c(NC(C)C)ncnc32)cc1,44*,?,?,0%,69,?
NC(=O)CSc1nc(C2CC2)nc2sc3c(c12)CCCC3,19*,nt,11%,13%,47*,nt
COc1ccc(CNS(=O)(=O)c2ccc(C3CNC(=O)C3)cc2)cc1 (stereo not given),-3,-5%,3.2µM*,nt,2,4%

# Assay outcomes as filed in PubChem BioAssay.
